Source: PubChem BioAssay AID588463 (National Center for Advancing Translational Sciences (NCATS), 2011)
The whole screen tested about 1,200 compounds, of which about 15 (1%) were called active. Inconclusive results (about 7%) are left out. Only a selection was taken, and actives are over-represented in it overall. Values without a mark were called inactive. Calls come from the whole dose curve; as a rule, active = well fitted activation curve with a large enough effect; inconclusive = small, poorly fitted or top-dose-only effect; inactive = flat fitted curve, though single readings scatter.

target: Beta-2 adrenergic receptor (Homo sapiens) (UniProt P07550); assay: qHTS assay of beta-arrestin-biased ligands of beta2-adrenergic receptor: Hit Validation; details: cell-based beta-arrestin recruitment to beta2AR; Potency: activation; series mostly up to 46.1 µM; activation: at the top concentration;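 for activation: plate controls were DMSO for no effect and maximal isoproterenol or metaproterenol response for full effect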
From the text: The concept of biased agonism is an emerging concept of molecular pharmacology which proposes that seven transmembrane receptors (7TMRs) or G protein-coupled receptors (GPCRs), exist in multiple signaling conformations and complexes and that ligands (either agonists or antagonists) can induce signaling biased responses for distinct signal transduction cascades.
Furthermore, accumulating evidence over the last decade has drawn attention to a novel function of beta-arrestins as signal transducers that scaffold various signaling molecules upon activation of 7TMRs. […] This beta-arrestin-biased signaling presumably leads to distinct physiological outcomes from those by G protein activation.
Additionally, the active receptor conformations which […] on this beta-arrestin signaling are likely different from those activating G protein signaling
The goal of this screening project will be to discover and optimize novel beta-arrestin-biased ligands for beta2-AR signaling. A luminescent cell-based assay for beta2-AR-mediated agonism, known as the Tango assay, has been validated in which ligand binding of a recombinant beta2-AR and subsequent recruitment of a recombinant beta-arrestin lead to the release of the transcriptional activator tTA, which upregulates transcription of a tTA-responsive luciferase gene.
NIH Molecular Libraries Probe Production Network [MLPCN]
NIH Chemical Genomics Center [NCGC]
PI: Bryan Roth (UNC) and Bob Lefkowitz (Duke)
NCGC Assay Protocol Summary:
Tango cells were dispensed into white, solid, tissue-culture-treated 1536-well plates at 1500 cells/well in DMEM, containing 1% fetal bovine serum (FBS). Then, 23 nL of compounds or DMSO were delivered to each well using a pin tool. Plates were incubated at 37 degrees C, 5% CO2 for 18 hr. Then 2.5 uL luminescent substrate mix (in-house prepared: 150 mM Tris-Cl, pH 7.6, 3 mM MgCl2, 1% Triton X-100, 5 mM DTT, 0.5 mM CoA, 0.15 mM ATP, 0.44 mM D-luciferin, final concentrations) was added to each well. Plates were then incubated for 15 minutes at room temperature, and subsequently measured on a ViewLux plate reader for luminescent signal using a clear filter with a 10 second exposure and 2x binning. The %Activity was determined from the corrected luminescence values.
Concentration-response curves were fitted to the signals arising from the resulting luminescence. The concentration-effect curves were then classified based on curve quality (r2), response magnitude and degree of measured activity, and compounds were subsequently categorized based on their curve class.
Keywords: biased agonism, beta2-AR, beta-arrestin, GPCR, 7TMR, Tango, luminescence, MLSMR, MLPCN, NIH Roadmap, qHTS, NCGC
Potency is the fitted concentration of half-maximal effect.

Sequence of Beta-2 adrenergic receptor (Homo sapiens) (P07550 whole entry, looked up): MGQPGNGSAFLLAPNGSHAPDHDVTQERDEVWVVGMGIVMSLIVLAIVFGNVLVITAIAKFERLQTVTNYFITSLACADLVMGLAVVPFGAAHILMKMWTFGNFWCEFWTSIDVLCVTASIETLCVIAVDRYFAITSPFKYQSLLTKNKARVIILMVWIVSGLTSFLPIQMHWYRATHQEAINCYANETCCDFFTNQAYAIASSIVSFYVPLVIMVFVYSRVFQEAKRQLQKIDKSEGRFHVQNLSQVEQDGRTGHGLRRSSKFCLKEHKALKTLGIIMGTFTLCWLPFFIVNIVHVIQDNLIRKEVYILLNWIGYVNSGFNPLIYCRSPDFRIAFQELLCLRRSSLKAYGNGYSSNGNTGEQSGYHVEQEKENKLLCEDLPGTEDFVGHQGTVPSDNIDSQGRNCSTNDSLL

Row | SMILES | activation [%] | Potency
1 | CCN(CC)CCCNC(=O)CCC(=O)NNc1nc2ccccc2c2nc(C)nn12 | -1.51 | –
2 | FC(F)(F)c1cc(Nc2ccccc2)nc(-c2ccccn2)n1 | -0.114 | –
3 | Cc1ccc2c(c1)C(=O)N1[C@H]3c4ccccc4OC[C@@H]3[C@H](c3ccccc3)[C@]1(C)C(=O)N2 | 1.92 | –
4 | COc1ccc(CN2CCCC(C(=O)c3ccc(SC)cc3)C2)cc1Cn1cccn1 (stereo not given) | 0.256 | –
5 | Cc1ccccc1NS(=O)(=O)c1ccc2oc(=O)ccc2c1 | -3.24 | –
6 | Cc1cc(C)n(-c2nc(NC(C)C)nc(NC(C)C)n2)n1 | -3.01 | –
7 | CN=C(c1ccc(C)cc1)n1c(=S)nc(-c2ccc(C)cc2)n(C)c1=S | -2.89 | –
8 | CN(Cc1ccccc1)C(=O)CN1C(=O)c2ccccc2C1=O | -3.09 | –
9 | CCC(NC(C)C)C(O)c1ccc(O)c2[nH]c(=O)ccc12 (stereo not given) | – | 16.4 nM (active)
10 | CCN(CC)CCC(=O)N1c2ccccc2Sc2ccc(NC(=O)OC)cc21 | -1.25 | –
11 | O=C(NCCN1CCOCC1)c1ccccc1Cl | 0.534 | –
12 | Cc1cc(=O)n2cccc(O)c2n1 | -5.71 | –
13 | O=C(OCC1CC(c2ccccc2)=NO1)c1ccco1 (stereo not given) | 0.568 | –
14 | CCOc1cccc(N)c1 | -1.3 | –
15 | COc1ccccc1NC(=S)N/N=C1\CC(C)(C)Oc2ccc(O)cc21 | -1.77 | –
16 | Cc1ccc(S(=O)(=O)N(CC(=O)N/N=C/c2ccco2)c2cc(Cl)cc(Cl)c2)cc1 | 0.42 | –
17 | COc1ccc(OC)c(CNC(=O)CCCc2cn(C)c3ccccc23)c1 | -4.25 | –
18 | COc1ccc(N(CC(=O)N2CCCC2)S(C)(=O)=O)cc1 | -3.72 | –
19 | O=C(N/N=C\C=C\c1ccco1)C1COc2ccccc2O1 (stereo not given) | -2.32 | –
20 | CCOC(=O)C(Sc1cc(-c2ccccc2)nc2ncnn12)C(C)=O (stereo not given) | -1.39 | –
21 | C/C(CCC1CC(C)(C)OC1=O)=N\NC(N)=S (stereo not given) | -4.39 | –
22 | O=c1[nH]c2c(cnn2-c2ccc(Cl)cc2)c(=O)n1-c1cccc(Cl)c1 | -4.33 | –
23 | O=C(CSc1cccc[n+]1[O-])c1cc2ccccc2o1 | -1.76 | –
24 | Cc1nn(-c2ccccc2)c(C)c1/C=N/NC(=O)CSc1nnc(SCc2ccccc2Cl)s1 | -0.869 | –

Row | SMILES | activation [%] | Potency
25 | Cn1cccc1C(=O)NC(=O)CSc1cccc[n+]1[O-] | -3.1 | –
26 | CS(=O)(=O)Nc1ccc(-c2cn3cccnc3n2)cc1 | -3.46 | –
27 | Cc1cccc(N=C2NC(=O)/C(=C/c3cccs3)S2)c1 | -0.803 | –
28 | CC(=O)N(c1ccccc1)C(C)c1nc(C#N)c(C#N)nc1C (stereo not given) | -1.35 | –
29 | CN(C)NC(=S)Nc1ccc(Cl)cc1 | -4.31 | –
30 | NC(=S)n1[nH]c(-c2ccc([N+](=O)[O-])cc2)c(N=Nc2cccc([N+](=O)[O-])c2)c1=O | -5.18 | –
31 | CCC(=O)Nc1cccc(-c2nnc(SCC(=O)c3ccccc3)n2C)c1 | -3.27 | –
32 | CCC1(C)Cc2ccccc2C(=S)N1 (stereo not given) | -3.36 | –
33 | COCCNC(=S)NN=C1CCC(c2ccccc2)CC1 (stereo not given) | -3.79 | –
34 | O=C(c1cccs1)N1N=C(c2ccccc2)CC1c1ccc(O)cc1 (stereo not given) | 6.49 | –
35 | CCN(C(=O)Cn1c(Cl)nc2c1c(=O)n(C)c(=O)n2C)C1CCCCC1 | -1.79 | –
36 | O=c1[nH]c(CSc2ccccn2)nc2c1cnn2-c1ccccc1 | -0.631 | –
37 | Cc1oc(-c2ccccc2Cl)nc1CN1CCCCC1c1cccnc1 (stereo not given) | -3.35 | –
38 | CC(C)NS(=O)(=O)c1ccc(NC(=O)C(C)Oc2ccc(C(=O)c3ccccc3)cc2)cc1 (stereo not given) | 0.57 | –
39 | CCCCC(=O)/C=C/n1c(=S)oc2ccccc21 | -2.45 | –
40 | O=C(NC(=S)N1CCCCCC1)c1ccccc1Cl | -2.85 | –
41 | Clc1cccc(Cl)c1C1Nc2cccc3cccc(c23)N1 | -3.31 | –
42 | CC(=O)N1CCN(CC(=O)c2ccc(Br)cc2)CC1 | -1.68 | –
43 | CN1CCN(c2ccc(C(F)(F)F)cc2NC(=O)c2ccco2)CC1 | -3.16 | –
44 | O=C(O)CCC(=O)N1N=C(c2ccccc2)CC1c1ccc2nccnc2c1 (stereo not given) | -2.51 | –
45 | COc1ccc(/C=N/OC/C(O)=C(\C#N)c2nc3ccccc3[nH]2)cc1OC | -2.21 | –
46 | COC(=O)CSc1ccc2nnc(-c3ccc(OC)c(OC)c3)n2n1 | -2.65 | –
47 | CCc1n[nH]c(=S)n1/N=C/c1ccc(N(CC)CC)cc1 | -2.67 | –
48 | Cc1nc(COC(=O)c2ccc(S(=O)(=O)N3CCCC3)cc2)cs1 | -0.855 | –

Row | SMILES | activation [%] | Potency
49 | CCNC(=S)NNc1nncc2ccccc12 | -2.03 | –
50 | CCCCc1nnc(NC(=O)c2ccccc2OCc2c(C)noc2C)s1 | -1.03 | –
51 | O=C(N/N=C/C(Br)=C/c1ccccc1)c1cnccn1 | 3.91 | –
52 | O=C(Nc1cnccn1)c1ccc(Cl)cc1 | -1.39 | –
53 | N#CC[C@H](Cc1ccccc1)N1CC[C@@H](O)CCC1=O | -0.52 | –
54 | Cc1ccccc1OCC(=O)N/N=C/c1sc(=O)n(Cc2cccc(C(=O)O)c2)c1Cl | -1.41 | –
55 | Cc1nc(C)c(CC(=O)N/N=C/c2ccc(O)cc2)c(=O)[nH]1 | -2.66 | –
56 | CCOC(=O)n1c(=O)oc2cc(S(=O)(=O)N3CCCCC3)ccc21 | -4.09 | –
57 | CCOC(=O)c1cccc(NC(=O)c2cncc(Br)c2)c1 | -2 | –
58 | COc1ccc(NC(=S)NC(=O)c2ccc(Br)o2)cc1 | -3.83 | –
59 | COc1ccc(NC(=O)c2cc3c(-c4ccc(OC)c(OC)c4)nn(C)c3s2)cc1OC | -0.0302 | –
60 | CCC(NC(C)C)C(O)c1ccc(O)c(O)c1 (stereo not given) | – | 2060 nM (active)
61 | S=c1[nH]c(-c2ccccc2)cn1/N=C/c1cccs1 | -3.12 | –
62 | CC(=O)O[C@H]1C2OC(=O)C(C)=C2[C@@H]2OC(=O)[C@]3(CCC4OC41C)OC23 (stereo not given in full) | -1.78 | –
63 | CCOC(=O)c1c(C)[nH]c(N=Nc2ccc(C)cc2C)c1C | -10.2 | –
64 | O=C(N/N=C/c1ccc(-c2ccccc2[N+](=O)[O-])o1)[C@H]1C[C@@H]1c1ccccc1 | 4.62 | –
65 | O=C(Oc1c(Cl)cc(Cl)c2cccnc12)c1cccs1 | -2.15 | –
66 | O=C1NC(c2ccc(-c3ccccc3[N+](=O)[O-])o2)C(C(=O)c2ccc(F)cc2)C(O)(C(F)(F)F)N1 (stereo not given) | -4.07 | –
67 | COc1ccc(C(=O)C2CCCN(Cc3cnc(N4CCCC4)s3)C2)cc1OC (stereo not given) | -2.07 | –
68 | Cc1nnc(NC(=O)c2ccc3ccccc3c2)o1 | -1.26 | –
69 | CNc1sc(C(=O)c2ccccc2F)c(N)c1-c1nc2ccccc2s1 | -1.71 | –
70 | Cc1cc(/C=N/NC(N)=S)c(C)n1-c1ccc(Br)cc1 | -2.46 | –
